This note sets out measurements from PubChem BioAssay (Tox21).

Structures are written as SMILES. Records with an inconclusive call do not appear. Where a call stands in place of a potency, no number is given. Where a structure was tested more than once in an assay, its records may differ in their call. Calls of active or inactive are those of the source. The call rests on the fitted dose curve; in most records, active means well fitted cell-killing curve with a large enough effect in the repeat runs; inconclusive means weak or mixed curves, or effect the other way; inactive means flat fitted curve, though single readings scatter.
Potency means the concentration at half of the fitted maximal effect.

This test can be described thus: qHTS assay to identify small molecule agonists of the sonic hedgehog signaling (Shh) pathway - cell viability counter screen (AID 1259366). Further: nearly all actives have a fitted effect of over 50% in size. The following applies: NIH/3T3 Gli1-Luc viability, CellTiter-Fluor, 24 h; series mostly up to 92.4 µM. The text has this: National Center for Advancing Translational Sciences [NCATS]
NIH Chemical Genomics Center [NCGC]
U.S. Environmental Protection Agency [EPA]
National Institutes of Environmental Health Sciences [NIEHS]
National Toxicology Program [NTP]
U.S. Food and Drug Administration [FDA]
The sonic hedgehog (Shh) pathway is essential for normal embryonic development. Dysregulation of the Shh pathway can cause severe developmental defects in organs. Therefore chemicals that interfere with the pathway are potential developmental toxicants. A cell line designated 3T3Gli1-Luc (DMB/OARSA/CFSAN/FDA, Laurel, MD), a NIH/3T3 derived clone containing stably integrated Gli1-Luc reporter is used to detect chemical interference of the Shh pathway, by changes in the expression of the firefly Luc gene under the control of the Gli1 transcriptional response element. This cell line was used to screen Tox21 libraries for identifying and prioritizing the potential developmental toxicants that interfere Shh pathway. The cytotoxicity of the compounds was tested in parallel by measuring the cell viability using CellTiter-Fluor assay system (Promega, Madison, WI) in the same wells.
Tox21 Assay Protocol Summary:
3T3 Gli1-Luc cells were dispensed at 2,000 per well in 5uL of culture medium into white solid bottom 1536-well plates (Greiner Bio-One, Monroe, NC) using a Multidrop Combi (Thermo Scientific, Waltham, MA) dispenser. The assay plates were incubated at 37 C and 5% CO2 for 4hr, and then 23nL of compounds dissolved in DMSO and positive control were transferred using a Pintool station (Wako, San Diego, CA). The assay plates were incubated at 37C and 5% CO2 for 24hr. For viability read, after 23hr of compound treatment, 1uL of CellTiter-Fluor reagent (Promega Corporation, Madison, WI) was added to each well of the assay plates using Flying Reagent Dispenser (FRD, Aurora Discovery, San Diego, CA) and incubated the assay plates at 37C for 1hr. The fluorescence signal was quantified using a ViewLux plate reader (Perkin Elmer, Shelton, CT).
Turning to `CCCCC(CC)COC(=O)CCCCC(=O)OCC(CC)CCCC` (stereo not given), the Potency result is “inactive”.

`C#C[C@]1(O)CC[C@H]2[C@@H]3CCC4=CC(=O)CC[C@@H]4[C@H]3CC[C@@]21C`: the Potency result was “inactive”.

For `O=c1[nH]c(=O)n([C@H]2CCCO2)cc1F`, the Potency entry was “inactive”.

Take `Nc1ccccc1[N+](=O)[O-]`: the Potency result was “inactive”.

`CCCCCCOCCO`: the Potency result is “inactive”.

Take `CC1=C(C)S(=O)(=O)CCS1(=O)=O`: the Potency entry is “inactive”.

`Cc1cccnc1`: the Potency result was “inactive”.

For `O=S1(=O)CC=CC1`, the Potency result was “inactive”.

For the compound `c1ccc2c(c1)ccc1ccccc12`, the Potency entry is “inactive”.

Take `Oc1cccc2ccccc12`: the Potency entry was “inactive”.

With `CCCCCCCCCCCCc1ccccc1`, the Potency entry is “inactive”.

As for `CC1=CC(=O)NS(=O)(=O)O1`, the Potency result was “inactive”.

For `O=C(O)c1cc(C(=O)O)cc(S(=O)(=O)O)c1`, the Potency entry was “inactive”.

For `O=C(CC(C(=O)OC1CCCCC1)S(=O)(=O)O)OC1CCCCC1` (stereo not given), the Potency result is “inactive”.

Turning to `CN(C)CCCN`, the Potency entry was “inactive”.

On to `O=C(O)c1cc(=O)c2c(OCC(O)COc3cccc4oc(C(=O)O)cc(=O)c34)cccc2o1`, for which the Potency entry was “inactive”.

In the case of `NNc1nncc2ccccc12`, the viability change, negative = cytotoxic is -0.875% [at 19 µM] (inactive) and the Potency is 48.6 µM (active).

For the compound `C=C(C)C(=O)O[C@H]1C[C@@H]2CC[C@@]1(C)C2(C)C`, the Potency result was “inactive”.

`CCCCCC(N)=O`: the Potency entry is “inactive”.

With `Cc1cccc(O)c1`, the Potency result was “inactive”.

For `CCN(CC)c1ccc(C(=O)c2ccccc2C(=O)O)c(O)c1`, the Potency result is “inactive”.

On to `OCC(CO)(CBr)CBr`, for which the Potency entry was “inactive”.

`O=c1[nH]nnc2ccccc12`: the Potency result is “inactive”.

`O=C(Oc1ccccc1)c1ccccc1`: the Potency result was “inactive”.

In the case of `Cc1occc(=O)c1O`, the Potency entry was “inactive”.

As for `CC1CCC(C(C)C)C(O)C1` (stereo not given), the Potency entry was “inactive”.

Regarding `O=C(O)c1cc(O)c(O)c(O)c1`, the Potency is 61.7 µM (active) and inactive.

Turning to `CC(C)(N)CO`, the Potency entry was “inactive”.

With `CCCCCCCCCC`, the Potency result was “inactive”.

Take `O=C(O)[C@H](O)[C@@H](O)[C@H](O)[C@H](O)CO`: the Potency result was “inactive”.

For `CC(=O)OCC(=O)[C@@]12N=C(C)O[C@@H]1C[C@H]1[C@@H]3CCC4=CC(=O)C=C[C@]4(C)[C@H]3[C@@H](O)C[C@@]12C`, the Potency entry is “inactive”.

With `N[C@@H](Cc1cc(I)c(Oc2cc(I)c(O)c(I)c2)c(I)c1)C(=O)O`, the Potency entry was “inactive”.

As for `C#CCN(C)Cc1ccccc1`, the Potency result is “inactive”.

For the compound `CCc1ccc(CCOc2ccc(CC3SC(=O)NC3=O)cc2)nc1` (stereo not given), the Potency result was “inactive”.

Turning to `CCCCCC/C(C=O)=C\c1ccccc1`, the Potency entry was “inactive”.

On to `CC(=O)c1ccccc1`, for which the Potency result is “inactive”.

For the compound `CCCCC(CC)COC(=O)CS` (stereo not given), the Potency entry was “inactive”.

For `COc1ccc2cc([C@H](C)C(=O)O)ccc2c1`, the Potency result was “inactive”.

As for `c1ccc2scnc2c1`, the Potency result was “inactive”.
